Source: ChEMBL document CHEMBL3988442, “University of Dundee, Small-Polar-MMV Screening Library” (2021)
For some assays here: Entries with a potency or affinity are not part of this list.

Key:
Set-up in all cases: scale not given: direction of the effect not stated beside the values
[1] = target: Protein translocase subunit SecA (Escherichia coli (strain K12)) (UniProt P10408); test: Assay to Identify E. coli SecA ATPase Inhibitors; type: functional; details: 30 µM
[2] = target: T1, Ubiquitin-activating enzyme e1, putative (Leishmania donovani (strain BPK282A1)) (UniProt E9BSI1); test: Leishmania donovani Ubiquitin Activating Enzyme (LdE1); type: functional; details: 30 µM
T1 sequence (whole entry): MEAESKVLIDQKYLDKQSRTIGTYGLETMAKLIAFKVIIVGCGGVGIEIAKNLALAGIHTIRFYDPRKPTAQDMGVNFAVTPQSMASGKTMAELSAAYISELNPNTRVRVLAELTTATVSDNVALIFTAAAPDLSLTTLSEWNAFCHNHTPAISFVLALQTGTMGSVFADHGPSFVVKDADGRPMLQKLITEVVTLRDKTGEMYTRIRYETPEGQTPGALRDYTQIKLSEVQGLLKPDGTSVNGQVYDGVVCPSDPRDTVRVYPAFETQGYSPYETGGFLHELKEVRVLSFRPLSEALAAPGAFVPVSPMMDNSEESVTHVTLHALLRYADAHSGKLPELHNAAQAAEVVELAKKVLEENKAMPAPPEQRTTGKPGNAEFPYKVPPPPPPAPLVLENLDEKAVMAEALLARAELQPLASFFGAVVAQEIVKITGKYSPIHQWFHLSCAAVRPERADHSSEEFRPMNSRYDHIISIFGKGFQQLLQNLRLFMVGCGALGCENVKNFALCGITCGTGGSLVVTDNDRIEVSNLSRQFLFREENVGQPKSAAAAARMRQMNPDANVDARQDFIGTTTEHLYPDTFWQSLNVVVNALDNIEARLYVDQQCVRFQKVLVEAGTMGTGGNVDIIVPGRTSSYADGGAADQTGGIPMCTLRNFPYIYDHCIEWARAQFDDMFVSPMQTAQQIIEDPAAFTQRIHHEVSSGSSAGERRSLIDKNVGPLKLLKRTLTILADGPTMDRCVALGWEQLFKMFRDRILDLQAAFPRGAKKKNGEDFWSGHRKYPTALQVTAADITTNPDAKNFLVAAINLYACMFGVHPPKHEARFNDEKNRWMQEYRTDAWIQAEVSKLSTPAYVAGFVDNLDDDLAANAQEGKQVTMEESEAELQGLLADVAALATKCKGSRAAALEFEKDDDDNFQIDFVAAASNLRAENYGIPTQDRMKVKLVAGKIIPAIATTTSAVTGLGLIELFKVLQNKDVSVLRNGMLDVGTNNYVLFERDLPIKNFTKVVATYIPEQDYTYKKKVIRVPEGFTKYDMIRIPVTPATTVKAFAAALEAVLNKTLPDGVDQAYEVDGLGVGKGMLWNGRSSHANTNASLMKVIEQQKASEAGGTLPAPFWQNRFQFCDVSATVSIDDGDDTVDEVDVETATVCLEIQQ

[3] = target: AMP-activated protein kinase, AMPK (Homo sapiens) (UniProt P54646+O43741+P54619+Q9UGJ0+Q9Y478+Q13131+Q9UGI9); test: AMP-dependent Kinase enzyme assay. An in vitro enzyme assay that detects ADP turnover that is directly proportional to AMPK activity. This uses naive AMPK that is activated during the assay with MK-8722; type: functional; details: 30 µM
[4] = target: Sialic acid-binding Ig-like lectin 9 (Homo sapiens) (UniProt Q9Y336); test: Hs-Siglec9 ALPHAscreen SOP 20170721; details: 10 µM
Sialic acid-binding Ig-like lectin 9 (Homo sapiens), sequence (Q9Y336 whole entry): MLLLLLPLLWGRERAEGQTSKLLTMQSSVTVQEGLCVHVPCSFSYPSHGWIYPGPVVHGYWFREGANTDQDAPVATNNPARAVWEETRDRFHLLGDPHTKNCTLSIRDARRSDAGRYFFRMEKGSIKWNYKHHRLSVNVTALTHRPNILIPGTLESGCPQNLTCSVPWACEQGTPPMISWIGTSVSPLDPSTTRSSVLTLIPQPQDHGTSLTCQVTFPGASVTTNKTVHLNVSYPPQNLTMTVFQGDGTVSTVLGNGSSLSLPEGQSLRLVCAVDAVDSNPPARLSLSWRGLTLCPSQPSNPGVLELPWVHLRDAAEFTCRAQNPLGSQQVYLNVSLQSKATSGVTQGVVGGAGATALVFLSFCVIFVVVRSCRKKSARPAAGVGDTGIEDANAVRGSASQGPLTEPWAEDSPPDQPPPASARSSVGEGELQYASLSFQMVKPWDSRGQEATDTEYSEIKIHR

Trypanosoma cruzi = test: Trypanosoma cruzi phosphomannomutase and mannose-1-phosphate guanylyltransferase assay; type: functional; details: 10 µM
[5] = target: T2, Arginase-2, mitochondrial (Homo sapiens) (UniProt P78540); test: in vitro enzyme assay to detect the production of urea directly proportional to the activity of Arginase II; type: functional; details: 33.3 µM; note: in the data most compounds retested in dose-response had high values
T2 sequence (whole entry): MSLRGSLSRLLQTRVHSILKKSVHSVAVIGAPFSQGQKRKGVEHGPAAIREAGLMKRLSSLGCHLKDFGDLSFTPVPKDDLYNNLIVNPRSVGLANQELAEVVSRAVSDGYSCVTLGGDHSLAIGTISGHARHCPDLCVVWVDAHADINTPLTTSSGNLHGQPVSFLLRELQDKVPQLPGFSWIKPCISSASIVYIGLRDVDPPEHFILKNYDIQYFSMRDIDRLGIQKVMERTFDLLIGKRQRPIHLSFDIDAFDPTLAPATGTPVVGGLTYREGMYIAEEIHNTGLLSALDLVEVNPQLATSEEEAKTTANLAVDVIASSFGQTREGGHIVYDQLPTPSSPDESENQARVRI

[6] = target: T3, Proteasome subunit beta (Trypanosoma cruzi) (UniProt O96673); test: Trypanosoma cruzi proteasome chymotrypsin-like activity (TcProtChymo) assay.; note: in the data most compounds retested in dose-response had high values; type: functional; details: 9.37 µM
T3 sequence (whole entry): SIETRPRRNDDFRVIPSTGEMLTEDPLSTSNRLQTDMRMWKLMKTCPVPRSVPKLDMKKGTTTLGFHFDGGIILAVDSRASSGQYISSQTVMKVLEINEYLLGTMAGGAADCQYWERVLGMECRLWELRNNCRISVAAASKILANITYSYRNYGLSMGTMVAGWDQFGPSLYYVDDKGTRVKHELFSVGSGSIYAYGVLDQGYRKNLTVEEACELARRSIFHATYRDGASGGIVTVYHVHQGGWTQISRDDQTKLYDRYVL

Homo sapiens = organism: Homo sapiens; test: To identify inhibition of the IFN signalling (Jak-Stat) pathway via expression of an eGFP reporter gene under the control of an IFN-stimulated response element (ISRE) containing MxA promoter.; type: functional; details: 30 µM
[7] = target: T4, Tyrosyl-tRNA synthetase, putative (Trypanosoma cruzi (strain CL Brener)) (UniProt Q4DSP6); test: Trypanosoma cruzi tyrosyl tRNA synthetase (TcYRS) _High Tyrosine SOP; type: functional; details: 30 µM; note: in the data most compounds retested in dose-response had high values
T4 sequence (whole entry): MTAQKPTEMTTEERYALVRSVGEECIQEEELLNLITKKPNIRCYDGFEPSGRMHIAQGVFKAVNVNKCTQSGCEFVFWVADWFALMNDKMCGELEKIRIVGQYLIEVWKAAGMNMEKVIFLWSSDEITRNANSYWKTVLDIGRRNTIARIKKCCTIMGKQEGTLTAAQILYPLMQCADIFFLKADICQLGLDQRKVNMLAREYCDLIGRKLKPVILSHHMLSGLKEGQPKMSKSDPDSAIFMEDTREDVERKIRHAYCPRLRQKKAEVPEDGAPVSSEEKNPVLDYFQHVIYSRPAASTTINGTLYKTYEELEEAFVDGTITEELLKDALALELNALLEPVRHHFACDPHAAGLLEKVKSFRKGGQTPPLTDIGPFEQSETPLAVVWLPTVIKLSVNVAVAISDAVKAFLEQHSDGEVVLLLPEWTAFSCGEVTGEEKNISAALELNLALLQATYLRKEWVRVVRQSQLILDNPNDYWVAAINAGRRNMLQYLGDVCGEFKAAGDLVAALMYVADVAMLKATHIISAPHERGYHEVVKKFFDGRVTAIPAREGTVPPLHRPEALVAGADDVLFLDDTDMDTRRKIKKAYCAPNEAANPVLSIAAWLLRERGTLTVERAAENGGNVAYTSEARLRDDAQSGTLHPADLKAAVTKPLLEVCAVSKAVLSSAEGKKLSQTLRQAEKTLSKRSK

[8] = target: T4, Tyrosyl-tRNA synthetase, putative (Trypanosoma cruzi (strain CL Brener)); test: Trypanosoma cruzi tyrosyl tRNA synthetase (TcYRS) SOP; type: functional; details: 30 µM
[9] = target: Chromo domain-containing protein 1 (Saccharomyces cerevisiae (strain ATCC 204508 / S288c) (Baker's yeast)) (UniProt P32657); test: ScCHD-1 Enzyme Inhibition Assay; type: functional; details: 30 µM; note: in the data most compounds retested in dose-response had high values
Chromo domain-containing protein 1 (Saccharomyces cerevisiae (strain ATCC 204508 / S288c) (Baker's yeast)), sequence (P32657 whole entry, the tested form may be a part): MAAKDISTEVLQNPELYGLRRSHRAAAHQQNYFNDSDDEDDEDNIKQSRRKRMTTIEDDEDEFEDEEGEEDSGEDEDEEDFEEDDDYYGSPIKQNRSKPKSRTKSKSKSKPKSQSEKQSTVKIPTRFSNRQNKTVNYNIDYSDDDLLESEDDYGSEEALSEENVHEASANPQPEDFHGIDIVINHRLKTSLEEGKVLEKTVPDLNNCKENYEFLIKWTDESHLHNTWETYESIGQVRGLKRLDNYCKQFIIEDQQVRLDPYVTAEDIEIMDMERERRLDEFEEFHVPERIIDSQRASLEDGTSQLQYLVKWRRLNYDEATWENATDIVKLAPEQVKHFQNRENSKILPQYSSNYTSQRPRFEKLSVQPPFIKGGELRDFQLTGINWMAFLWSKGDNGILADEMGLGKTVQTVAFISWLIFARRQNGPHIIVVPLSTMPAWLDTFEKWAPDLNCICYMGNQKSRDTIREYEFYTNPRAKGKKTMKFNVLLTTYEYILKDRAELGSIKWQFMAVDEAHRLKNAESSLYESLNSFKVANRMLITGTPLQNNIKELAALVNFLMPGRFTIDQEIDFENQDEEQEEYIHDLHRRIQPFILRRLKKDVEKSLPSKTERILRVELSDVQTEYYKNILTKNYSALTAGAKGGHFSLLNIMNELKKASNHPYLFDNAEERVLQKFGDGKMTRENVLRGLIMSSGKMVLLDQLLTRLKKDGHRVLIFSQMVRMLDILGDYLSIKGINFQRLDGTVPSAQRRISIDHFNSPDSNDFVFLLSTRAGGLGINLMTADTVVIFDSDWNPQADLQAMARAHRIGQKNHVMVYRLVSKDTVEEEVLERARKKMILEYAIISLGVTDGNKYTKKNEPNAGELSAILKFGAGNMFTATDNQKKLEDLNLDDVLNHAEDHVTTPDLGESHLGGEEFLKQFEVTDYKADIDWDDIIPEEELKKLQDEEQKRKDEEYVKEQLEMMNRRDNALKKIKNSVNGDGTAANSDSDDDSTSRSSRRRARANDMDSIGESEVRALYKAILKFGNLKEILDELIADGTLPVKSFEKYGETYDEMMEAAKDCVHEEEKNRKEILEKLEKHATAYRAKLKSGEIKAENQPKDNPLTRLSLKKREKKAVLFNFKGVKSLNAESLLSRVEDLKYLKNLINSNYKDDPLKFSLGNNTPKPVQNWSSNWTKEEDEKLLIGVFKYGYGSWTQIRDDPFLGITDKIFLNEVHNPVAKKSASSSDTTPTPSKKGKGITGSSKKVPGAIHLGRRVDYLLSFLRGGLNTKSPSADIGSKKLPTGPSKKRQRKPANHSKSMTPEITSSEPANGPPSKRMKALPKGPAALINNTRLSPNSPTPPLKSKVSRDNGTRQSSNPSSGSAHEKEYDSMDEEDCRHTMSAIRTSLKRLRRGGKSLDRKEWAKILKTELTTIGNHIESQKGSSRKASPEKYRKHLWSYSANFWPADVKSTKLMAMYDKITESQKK

Protein translocase subunit SecA (Escherichia coli (strain K12)), sequence (P10408 whole entry): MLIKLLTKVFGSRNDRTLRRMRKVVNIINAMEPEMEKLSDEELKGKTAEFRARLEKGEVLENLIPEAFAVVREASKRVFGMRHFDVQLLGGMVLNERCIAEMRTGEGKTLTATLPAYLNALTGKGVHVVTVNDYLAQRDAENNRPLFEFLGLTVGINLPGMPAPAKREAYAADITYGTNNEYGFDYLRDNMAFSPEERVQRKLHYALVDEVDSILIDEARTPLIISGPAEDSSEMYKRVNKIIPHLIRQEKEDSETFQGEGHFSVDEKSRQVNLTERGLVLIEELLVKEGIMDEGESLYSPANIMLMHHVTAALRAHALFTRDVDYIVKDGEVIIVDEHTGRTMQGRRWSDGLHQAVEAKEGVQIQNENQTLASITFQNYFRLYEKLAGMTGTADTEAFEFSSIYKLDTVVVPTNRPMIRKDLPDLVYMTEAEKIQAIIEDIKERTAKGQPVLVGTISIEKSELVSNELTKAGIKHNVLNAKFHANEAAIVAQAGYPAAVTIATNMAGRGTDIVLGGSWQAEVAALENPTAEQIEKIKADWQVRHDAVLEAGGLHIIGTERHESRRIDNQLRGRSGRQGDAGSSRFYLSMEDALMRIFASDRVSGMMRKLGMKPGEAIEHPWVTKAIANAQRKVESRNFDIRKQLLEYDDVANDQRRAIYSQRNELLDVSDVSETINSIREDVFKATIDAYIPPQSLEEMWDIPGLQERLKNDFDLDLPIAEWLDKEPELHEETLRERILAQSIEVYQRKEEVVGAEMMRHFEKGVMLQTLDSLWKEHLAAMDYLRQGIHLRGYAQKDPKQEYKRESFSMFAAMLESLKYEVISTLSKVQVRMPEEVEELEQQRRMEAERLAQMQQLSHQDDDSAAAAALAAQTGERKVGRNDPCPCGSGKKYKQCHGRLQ

SMILES | Percent Effect [1] [%] | Percent Effect [2] [%] | Percent Effect [3] [%] | Percent Effect [4] [%] | Percent Effect (Trypanosoma cruzi) [%] | Percent Effect [5] [%] | Percent Effect [6] [%] | Percent Effect (Homo sapiens) [%] | Percent Effect [7] [%] | Percent Effect [8] [%] | Percent Effect [9] [%]
CN(Cc1nccn1CC(F)(F)F)C(=O)c1ccc(F)c(F)c1 | -4.78 | 5.26 | 7.84 | 5.27 | -1.46 | 0 | 10.4 | 4.07 | 4.25 | 13 | 26.9
CN1CC(=O)N(c2cnn(C)c2)CC12CCN(Cc1nccn1C)C2 (configuration not stated) | -0.706 | 8.22 | 4.05 | 7.48 | -4.17 | -0.399 | 10.2 | 6.84 | 4.17 | 6.17 | -4.89
Cc1cnnn1Cc1ncn2c1CN(Cc1cccs1)CCC2 | -5.14 | 2.7 | -2.96 | -6.54 | -5.18 | -0.955 | 15.3 | 14.8 | 2.16 | 5.13 | -3.69
COCC1COCCC12CCN(C(=O)CCc1ccccc1)CC2 (configuration not stated) | -7.38 | 0 | 1.05 | -3.38 | -2.73 | 0 | 4.65 | -6.87 | 3.96 | 3.66 | 6.04
COc1cccc(COCC(=O)N2CCCC(N3CCCC3)CC2)c1 (configuration not stated) | -1.29 | -10.5 | 4.62 | -2.23 | 2.26 | 0 | 6.52 | -5.01 | 14.2 | 7.32 | -0.94
CC(=O)N(Cc1noc(C2CC2)n1)C1CCN(Cc2nccn2C)C1 (configuration not stated) | -1.42 | 16.2 | -8.4 | -4.39 | -6.22 | -4.25 | 11.1 | 11.5 | 3.96 | 18.3 | -5.65
CC(=O)N1CCC(Oc2ccc(Cl)cn2)CC1 | -1.02 | 5.48 | -4.62 | 4.94 | 4.5 | 8.64 | 3.19 | 18.8 | 3.23 | 7.5 | -4.92
CC(C)CNC(=O)[C@H]1CCS(=O)(=O)[C@@H]2CN(Cc3ccc(Cl)cc3)C[C@H]12 | -2.67 | 2.7 | -1.66 | -4.02 | 1.17 | 2.5 | 22.7 | -6.94 | 11.9 | 13.4 | -1.05
O=C(c1ccn(-c2ccccc2Cl)n1)N1CCSCC1 | -4.68 | 8.11 | 1.31 | 12.9 | -6.55 | 1.74 | 3.69 | 20.1 | 0 | 11.1 | -3.09
COc1ccc(CN(Cc2cncn2C)CC2CCCO2)c(OC)c1 (configuration not stated) | -2.55 | 17.6 | 4.23 | -4.44 | -0.79 | 0.696 | 20 | 17.5 | 5.38 | 14.3 | -18.5
CC(c1ccc(Cl)cc1)N1CCN(CCNS(C)(=O)=O)CC1 (configuration not stated) | -4 | -2.7 | -2.79 | 66.6 | 3.28 | 0.952 | 10.7 | 4.77 | 4.76 | 19.5 | -8.23
Cc1cnn(CC2CCCCN2Cc2nc(N)c3ccccc3n2)c1 (configuration not stated) | -5.11 | 10.1 | -4.6 | 5.93 | 8.78 | 0 | 12.2 | -0.892 | 14.3 | 21.5 | -8.03
Cc1ncc(CNC(=O)Nc2cc(C(F)(F)F)c[nH]c2=O)s1 | -6.87 | -1.39 | -10.2 | -4.64 | -5.34 | 2.65 | 18.2 | -11.2 | -1.05 | -2.56 | 0.478
Cc1cc(NC(=O)NCc2ccccn2)n(C)n1 | -3.34 | -6.33 | 3.11 | 5.94 | 0.103 | -2.37 | 15.6 | -16.7 | 2.08 | 12.7 | -12.3
CC(=O)N(Cc1noc(C)n1)C1CCN(Cc2ccncc2Cl)C1 (configuration not stated) | -3.16 | 16.5 | -1.3 | 0.699 | -1.95 | 2.8 | 12.5 | 8.22 | 3.12 | 12.7 | -16
Cc1noc2ncc(C(=O)N(CC3CCOC3)C3CC3)cc12 (configuration not stated) | -0.0275 | 7.89 | -3.99 | 3.92 | -9.59 | 3.45 | 7.69 | 24.4 | 0.49 | 4.88 | -5.66
CC(C)c1nn(C)c(N(C)C)c1CNCCC(=O)NC1CCCC1 | -6.71 | 21.1 | -15.3 | 3.05 | 10.4 | 1.08 | 13.4 | -19.1 | 7.39 | 23.5 | -6.05
CCNS(=O)(=O)c1ccc(C)c(C(=O)N(C)Cc2ccco2)c1 | -2.78 | -4.17 | 4.21 | 0.221 | -1.65 | 0.442 | 13 | -0.366 | -27.4 | -2.56 | 2.86
CCc1cnc2c(c1Nc1ccncc1)c(=O)n(C)c(=O)n2C | 0.799 | 18.2 | 5.71 | -13.1 | 2.27 | 1.94 | 14.6 | 35.5 | 7.41 | 14.1 | -10.9
Cc1c(C)n(Cc2ccccn2)c2nc3c(c(N)c12)CCCC3 | -3.58 | -1.33 | 15.5 | 6.91 | -3.73 | -8.98 | 12.8 | -6.48 | 2.12 | 5.13 | -5.09
O=C(c1ccc[nH]1)N1CCn2cc(Cn3cncn3)nc2C1 | -0.971 | 2.67 | 2.39 | -2.2 | -3.94 | 3.03 | 11.2 | 13.4 | 3.19 | -1.28 | -3.1
Cc1cc(OCC(=O)NC(C)c2ccc(N3CCOCC3)cc2)no1 (configuration not stated) | -4.84 | 18.2 | -0.141 | 11.2 | 5.61 | -89.7 | 8.15 | -3.73 | 3.23 | 13.6 | -6.7
